The values below come from ChEMBL document CHEMBL2218924, “A broad activity screen in support of a chemogenomic map for kinase signalling research and drug discovery” (Biochem J, 2013).

For assay [1], the target named is RAC-alpha serine/threonine-protein kinase (Homo sapiens) (UniProt P31749). Conditions: at 1 µM.
Assay [2] has the same target. Conditions: at 10 µM.

Chain of RAC-alpha serine/threonine-protein kinase (Homo sapiens) (P31749 whole entry): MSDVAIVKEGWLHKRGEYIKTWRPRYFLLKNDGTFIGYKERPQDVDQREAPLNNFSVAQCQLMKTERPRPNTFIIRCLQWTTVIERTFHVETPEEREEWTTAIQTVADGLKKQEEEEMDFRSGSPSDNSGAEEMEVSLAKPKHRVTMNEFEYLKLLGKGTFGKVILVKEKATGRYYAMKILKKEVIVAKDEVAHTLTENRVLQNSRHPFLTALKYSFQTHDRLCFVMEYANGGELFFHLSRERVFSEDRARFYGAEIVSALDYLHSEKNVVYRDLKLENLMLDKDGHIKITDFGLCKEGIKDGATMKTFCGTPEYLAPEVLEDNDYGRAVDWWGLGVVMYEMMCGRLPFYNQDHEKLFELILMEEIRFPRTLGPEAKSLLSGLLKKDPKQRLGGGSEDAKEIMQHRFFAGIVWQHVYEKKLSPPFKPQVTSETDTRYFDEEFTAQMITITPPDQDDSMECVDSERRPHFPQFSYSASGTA

Turning to `COc1ccc(OC)c2c(=S)c3ccccc3[nH]c12`, the residual activity amounted to 109% in assay [1] and 104% in assay [2].

With `COc1cc2ncnc(Nc3ccc(O)c(Br)c3)c2cc1OC`, the residual activity came out at 107% in assay [1] and 105% in assay [2].

For the compound `Cc1ccc(NC2=CC(=O)c3sc(C)nc3C2=O)cc1`, the residual activity turned out to be 111% in assay [1] and 107% in assay [2].

Take `O=C1Nc2ccccc2/C1=C1/Nc2ccccc2/C1=N\OCCC(O)CO` (stereo not given): the residual activity in assay [1] was 113%; in assay [2] it was 101%.

For `CN(C)c1ccc(/C=C2\C(=O)Nc3ccccc32)cc1`, the residual activity worked out at 112% in assay [1] and 121% in assay [2].

For the compound `Nc1ccc2ncnc(NCCc3ccc(Oc4ccccc4)cc3)c2c1`, the residual activity in assay [1] amounted to 110%; in assay [2], 108%.

For `CC(C)(C)n1nc(Cc2cccc3ccccc23)c2c(N)ncnc21`, the figures for the residual activity in assay [1] and in assay [2] were 96% and 107%, respectively.

Regarding `COc1cc2c(cc1OC)-c1n[nH]c(Nc3cccc(F)c3)c1C2`, the residual activity in assay [1] and in assay [2] was 107% throughout.

Take `Nc1ncnc2c1c(-c1ccc(Oc3ccccc3)cc1)cn2C1CCCC1`: the residual activity in assay [1] came out at 105%; in assay [2] it was 111%.

For `c1ccc2c(-c3ccncc3)c[nH]c2c1`, the residual activity in assay [1] is 103%; in assay [2] it was 104%.

Regarding `Cc1nc(-c2ccccc2)c(-c2ccncc2)o1`, the values for the residual activity in assay [1] and in assay [2] were 110% and 102%, respectively.

On to `Cn1c2ccccc2c2c3c(c4c5ccccc5n(CCC#N)c4c21)CNC3=O`, for which the residual activity stood at 106% in assay [1] and 105% in assay [2].

Consider `CN(C)CCCn1cc(C2=C(c3c[nH]c4ccccc34)C(=O)NC2=O)c2ccccc21`, for which the figures for the residual activity in assay [1] and in assay [2] were 103% and 104%, respectively.

On to `Oc1c2ccccc2c2c3c(cccc13)N=N2`, for which the residual activity in assay [2] turned out to be 110%.

For the compound `COc1cccc(-c2cc(=O)c3ccccc3o2)c1N`, the residual activity was found to be 106% in assay [1] and 109% in assay [2].

Take `C[C@@H](N)[C@H]1CC[C@H](C(=O)Nc2ccncc2)CC1`: the residual activity in assay [1] was 88%; in assay [2] it was 76%.

With `O=c1cc(-c2cccc3c2Sc2ccccc2S3)oc(N2CCOCC2)c1`, the residual activity in assay [1] was found to be 99%; in assay [2], 103%.

On to `O=S(=O)(NCCNC/C=C/c1ccc(Br)cc1)c1cccc2cnccc12`, for which the residual activity in assay [2] was 22%.

On to `COc1ccc(S(=O)(=O)N(CCO)c2ccccc2CN(C)C/C=C/c2ccc(Cl)cc2)cc1`, for which the residual activity in assay [1] is 116%; in assay [2], 112%.

As for `N#C/C(=C(\N)Sc1ccc(N)cc1)c1ccccc1C(F)(F)F`, the residual activity came to 112% in assay [1] and 108% in assay [2].

As for `O=c1cc(N2CCOCC2)oc2c1ccc1ccccc12`, the residual activity was 103% in assay [1] and 106% in assay [2].

Turning to `Oc1ccc(-c2nc(-c3ccc(F)cc3)c(-c3ccncc3)[nH]2)cc1`, the residual activity in assay [1] turned out to be 113%; in assay [2], 112%.

Regarding `O=C1NC(=O)c2cc(Nc3ccc(F)cc3)c(Nc3ccc(F)cc3)cc21`, the residual activity was found to be 101% in assay [1] and 107% in assay [2].

On to `O=C(Nc1cccc(Nc2nccc(Nc3cccc(C(F)(F)F)c3)n2)c1)C1CC1`, for which the residual activity in assay [1] came out at 103%; in assay [2], 104%.

Consider `NCCNc1ncc(C(N)=O)c(Nc2cccc(C(F)(F)F)c2)n1`, for which the residual activity in assay [2] turned out to be 112%.

Take `COc1cc2ncnc(Nc3ccc(Oc4ccccc4)cc3)c2cc1OC`: the residual activity in assay [1] amounted to 108%; in assay [2] it was 107%.

Regarding `O=C(CCCc1ccc(-c2ccccc2F)cc1)Nc1ccc(O)cc1`, the residual activity in assay [1] stood at 103%; in assay [2] it was 105%.

With `COc1cc2ncnc(Nc3ccc(NC(=O)c4ccccc4)cc3)c2cc1OC`, the residual activity in assay [1] was 105%; in assay [2], 110%.

Consider `Nc1nc(Nc2ccc(S(N)(=O)=O)cc2)nn1C(=O)c1c(F)cccc1F`, for which the residual activity in assay [1] was found to be 104%; in assay [2], 103%.

For `O=C(c1ccccc1)c1ccc(N2CCOCC2)cc1O`, the values for the residual activity in assay [1] and in assay [2] were 96% and 98%, respectively.

As for `CC(C)n1cnc2/c(=N/c3cccc(Cl)c3)nc(NCCO)[nH]c21`, the residual activity in assay [1] came out at 111%; in assay [2], 109%.

As for `CCCCc1c(-c2ccc(OC)cc2)[nH]c2nccnc12`, the residual activity was determined as 118% in assay [1] and 106% in assay [2].

For the compound `O=C(O)c1ccc2c3c1cccc3c(=O)n1c3ccccc3nc21`, the residual activity in assay [1] stood at 111%; in assay [2] it was 100%.

Regarding `CO[C@@H]1[C@H](N(C)C(=O)c2ccccc2)C[C@H]2O[C@]1(C)n1c3ccccc3c3c4c(c5c6ccccc6n2c5c31)C(=O)NC4`, the residual activity is 97% in assay [1] and 99% in assay [2].

With `Cc1cc(Nc2nc(-c3ccccc3)nc3ccccc23)n[nH]1`, the results for the residual activity in assay [1] and in assay [2] were 113% and 101%, respectively.

On to `O=C1Cc2c([nH]c3ccc([N+](=O)[O-])cc23)-c2ccccc2N1`, for which the residual activity in assay [1] and in assay [2] was 104% in each case.

In the case of `O=C1Nc2cc(Br)ccc2/C1=C1/Nc2ccccc2/C1=N\O`, the residual activity in assay [1] is 114%; in assay [2] it was 107%.

With `O=C1c2ccccc2-[n+]2ccc3c([nH]c4ccccc43)c21`, the residual activity in assay [1] came to 108%; in assay [2], 107%.

For the compound `O=C1NC(=O)/C(=C\c2ccc3nccnc3c2)S1`, the residual activity in assay [1] worked out at 106%; in assay [2], 108%.

With `COc1cc2nccc(Oc3ccc(NC(=O)Nc4cc(C)on4)c(Cl)c3)c2cc1OC`, the residual activity worked out at 97% in assay [1] and 101% in assay [2].

With `CCOc1cc2ncnc(Nc3cccc(Br)c3)c2cc1OCC`, the residual activity in assay [1] came out at 101%; in assay [2], 109%.

As for `Oc1ccc(Nc2nc(-c3ccc(Cl)cc3)cs2)cc1`, the residual activity worked out at 124% in assay [1] and 94% in assay [2].

Regarding `O=C(Nc1cccc(Nc2cc(Nc3cccc(C(F)(F)F)c3)ncn2)c1)C1CC1`, the residual activity was 96% in assay [1] and 99% in assay [2].

In the case of `O=[N+]([O-])c1ccc(-c2nc(-c3ccc(F)cc3)c(-c3ccncc3)[nH]2)cc1`, the residual activity in assay [1] was determined as 112%; in assay [2] it was 103%.

As usually defined, the residual activity is the signal under treatment as a percentage of the control signal.
